Most compounds without a hit are left out; they make up all but 19% or so of the library.
KB-V1 cytotox: qHTS assay for MDR1-selective chemotherapeutics: Primary screen using the drug-selected MDR subline cells KB-V1; Potency, µM (doses to about 46.1 µM), most hits filed as cytotoxic; 400,000 tested, 3.4% active; AID 1347076, 2019; KB-V1 MDR cells viability, CellTiter-Glo, 72 h; further: nearly all actives have a fitted effect of over 60% in size
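qHTS viability screen in drug-selected KB-V1 MDR cells: 72 h compound treatment at 37 degrees C, ATP luminescence end point.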
TDP1 cell CPT: qHTS for Inhibitors of human tyrosyl-DNA phosphodiesterase 1 (TDP1): qHTS in cells in presence of CPT; chicken DT40 Tdp1-/-;hTDP1 cells + 20 nM CPT, ATP luminescence, 48 h; Potency, µM (doses to about 46.2 µM), most hits filed as inhibitors; 420,000 tested, 12% active; AID 686979, 2013; further: nearly all actives have a fitted effect of over 55% in size
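Cell growth measured by CellTiter-Glo luminescence after a minimum 48 h, 37 C compound exposure with 20 nM CPT in Tdp1-knockout DT40 cells stably expressing hTDP1, seeded 400/well; qHTS titration format.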
DT40 TDP1 no CPT: qHTS for Inhibitors of human tyrosyl-DNA phosphodiesterase 1 (TDP1): qHTS in cells in absence of CPT; 420,000 tested, 15% active; Potency, µM (titrated, usually from 46.2 µM), usual class: inhibitors; DT40 Tdp1-/- hTDP1 cells, no CPT, ATP luminescence, 48 h; further: nearly all actives have a fitted effect of over 55% in size
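Chicken DT40 Tdp1-/- cells complemented with human TDP1, screened without camptothecin (DMSO vehicle only), 400 cells/well. Compounds pin-transferred, cells incubated at 37 °C for at least 48 hr. Growth read as ATP-dependent luminescence (CellTiter-Glo, 30 min at RT).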
HT1080-NT tox: qHTS for induction of synthetic lethality in tumor cells producing 2HG: qHTS for the HT-1080-NT fibrosarcoma cell line | HT-1080-NT fibrosarcoma viability, CellTiter-Glo ATP luminescence, 48 h | 360,000 tested, 1.6% active | AID 686970, 2013 | Potency, µM (series often up to 46.1 µM), usual class: cytotoxic;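 further: NT is the 2HG producing partner of a matched IDH1 knockdown line; nearly all actives have a fitted effect of over 55% in size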
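Compounds were tested in concentration-response format on HT-1080-NT cells for 48 hours at 37 degrees C. Cell viability came from CellTiter-Glo luminescence; curves were classified by r2, response magnitude and activity.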
KB-3-1 tox: qHTS assay for MDR1-selective chemotherapeutics: Primary screen using the parental adenocarcinoma cell KB-3-1; AID 1347075, 2019; KB-3-1 viability, CellTiter-Glo ATP luminescence, 72 h; Potency, µM (highest dose often 46.1 µM), actives largely listed as cytotoxic; 400,000 tested, 1.4% active; further: nearly all actives have a fitted effect of over 60% in size
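Viability of parental KB-3-1 cells, measured by CellTiter-Glo luminescence, followed a 72 h incubation at 37 °C with pinned compounds in phenol-red-free DMEM containing 10% FBS.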
HT1080 IDH1KD tx: qHTS for induction of synthetic lethality in tumor cells producing 2HG: qHTS for the HT-1080-IDH1KD cell line; HT-1080 IDH1 knockdown viability, ATP luminescence, 48 h; Potency, µM (titrated, usually from 46.1 µM), most hits filed as cytotoxic; 360,000 tested, 2% active
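Using the IDH1-knockdown HT-1080 line run in the same batch and compound series as the NT line, viability after 48 h at 37 °C was determined by CellTiter-Glo luminescence and expressed as % activity.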
Of the large screens only hits and unclear results are named; the others gave an inactive call. The call rests on the fitted dose curve; in most records, active means well fitted curve in the direction sought with a large enough effect; inconclusive means small, poorly fitted or top-dose-only effect, or another doubt; inactive means no such curve, though single readings can be large; an effect the other way counts as inactive or inconclusive.

Clc1ccc(C2[C@H]3CN(CC4CCCCC4)[C@H](c4ccccc4)C34CC2(c2ccccc2)C4)cn1 (some centres not stated)	DT40 TDP1 no CPT inconclusive
CC(C)c1ccc(NC(=O)CN2C(=O)NC3(CCCCCCC3)C2=O)cc1	TDP1 cell CPT 21µM, DT40 TDP1 no CPT 21µM, HT1080 IDH1KD tx inconclusive
O=C(/C(=N\Nc1ccc([N+](=O)[O-])cc1)Sc1nnnn1-c1ccccc1)c1ccccc1	KB-V1 cytotox 16µM, TDP1 cell CPT inconclusive, DT40 TDP1 no CPT inconclusive, HT1080-NT tox inconclusive, HT1080 IDH1KD tx 23µM
CCOc1ccc(CCNC(=O)COC(=O)COc2ccccc2C)cc1OCC	none
Cn1cc(C(=O)NCc2ccccc2Cl)c(=O)c2cc(S(=O)(=O)N3CCCCCC3)ccc21	TDP1 cell CPT inconclusive, DT40 TDP1 no CPT inconclusive (no result: HT1080-NT tox, HT1080 IDH1KD tx)
O=[N+]([O-])c1cc(S(=O)(=O)Nc2ccccc2)ccc1N1CCN(c2ccc(O)cc2)CC1	TDP1 cell CPT inconclusive, DT40 TDP1 no CPT inconclusive
O=C(c1cnc(N2CCOCC2)c2ccccc12)N1CCN(c2ccccc2F)CC1	TDP1 cell CPT inconclusive, DT40 TDP1 no CPT inconclusive (no result: HT1080-NT tox, HT1080 IDH1KD tx)
Cc1ccc(NCCN(C)C)c2c(=O)c3cc(O)ccc3sc12	KB-V1 cytotox 11.6µM, TDP1 cell CPT 0.146µM, DT40 TDP1 no CPT 0.184µM, HT1080-NT tox inconclusive, KB-3-1 tox inconclusive, HT1080 IDH1KD tx inconclusive
CCCC(O)(c1ccc(Cl)cc1)C(CN1CCOCC1)c1ccc(Cl)cc1 (configuration not stated)	KB-V1 cytotox 16µM, TDP1 cell CPT inconclusive, DT40 TDP1 no CPT inconclusive, HT1080-NT tox inconclusive, KB-3-1 tox inconclusive, HT1080 IDH1KD tx inconclusive
COc1ccc(NC(=S)Nc2cccc3cnccc23)cc1	none
COc1ccc(NC(=O)Nc2nnc(SCC(=O)Nc3cccc(C)c3C)s2)cc1	TDP1 cell CPT 18µM, DT40 TDP1 no CPT 7.3µM (no result: KB-V1 cytotox, HT1080-NT tox, KB-3-1 tox, HT1080 IDH1KD tx)
COc1cccc(CNC(=O)CCc2c(C)nn(-c3ccc(N4CCCC4)nn3)c2C)c1	DT40 TDP1 no CPT inconclusive (no result: KB-V1 cytotox, HT1080-NT tox, KB-3-1 tox, HT1080 IDH1KD tx)
Cc1cc(C)nc(/N=C(/NC(=O)c2ccccc2)Nc2ccccc2)n1	none
CCOc1ccc(N2CC(C(=O)NCCCc3ccccc3)CC2=O)cc1 (configuration not stated)	none (no result: KB-V1 cytotox, KB-3-1 tox)
Cc1ccc(N(C(=O)c2ccccc2Cl)C2=NC(C)CS2)c(C)c1 (configuration not stated)	TDP1 cell CPT inconclusive, DT40 TDP1 no CPT 18µM
O=C(C1CCCN(S(=O)(=O)c2ccc(F)cc2)C1)N(Cc1cccs1)C1CC1 (configuration not stated)	TDP1 cell CPT 13µM, DT40 TDP1 no CPT 18µM
O=C(c1ccc(Cl)c(Cl)c1)c1cc(-c2ccccn2)c(N2CCOCC2)s1	KB-V1 cytotox 4.11µM, TDP1 cell CPT inconclusive, DT40 TDP1 no CPT inconclusive
CCCCC(=O)NC(c1ccc(Cl)cc1Cl)c1ccc2cccnc2c1O (configuration not stated)	KB-V1 cytotox inconclusive, TDP1 cell CPT 6.5µM, DT40 TDP1 no CPT 2.9µM, HT1080-NT tox inconclusive, KB-3-1 tox 3.3µM, HT1080 IDH1KD tx inconclusive
CCO[C@@H]1OC(C(=O)N2CCN(Cc3ccccc3)CC2)=C[C@H](c2ccc(C(F)(F)F)cc2)[C@H]1CCCO	KB-V1 cytotox inconclusive, TDP1 cell CPT inconclusive, DT40 TDP1 no CPT inconclusive, KB-3-1 tox inconclusive
O=C1CC(NNc2ccccc2)C(=O)N1c1ccccc1 (configuration not stated)	HT1080-NT tox inconclusive, HT1080 IDH1KD tx inconclusive
COc1cccc(F)c1C(C[N+](=O)[O-])c1c(N)n(C)c(=O)n(C)c1=O (configuration not stated)	KB-V1 cytotox inconclusive, TDP1 cell CPT 4.6µM, DT40 TDP1 no CPT 2.3µM, HT1080-NT tox 10µM, KB-3-1 tox inconclusive, HT1080 IDH1KD tx 5.8µM
Cc1cccc(C)c1NC(=O)C(c1ccccc1OC(F)(F)F)N1CCN(c2ccc(F)cc2)CC1 (configuration not stated)	TDP1 cell CPT inconclusive, DT40 TDP1 no CPT inconclusive
C[C@H]1COC(=O)[C@@H](CC(=O)OC(C)(C)C)C/C=C\C[C@@H](CC(=O)N[C@H](CO)Cc2ccccc2)C(=O)N1	TDP1 cell CPT inconclusive, DT40 TDP1 no CPT inconclusive
COC(=O)CCC(=O)Nc1sc2c(c1C#N)CCCC2	TDP1 cell CPT 4.61µM, DT40 TDP1 no CPT 4.61µM
CCN=C1S/C(=C\c2sccc2C)C(=O)N1CC	KB-V1 cytotox 13µM, TDP1 cell CPT inconclusive, DT40 TDP1 no CPT inconclusive, KB-3-1 tox inconclusive
Cc1ccccc1CS(=O)(=O)c1cnc2ccccc2n1	KB-V1 cytotox inconclusive, TDP1 cell CPT inconclusive, DT40 TDP1 no CPT 29µM, HT1080-NT tox 23µM, HT1080 IDH1KD tx inconclusive
COc1ccccc1/C=C\C(=O)OC[C@@H]1CCCN2CCCC[C@H]12	none (no result: KB-V1 cytotox, HT1080-NT tox, KB-3-1 tox, HT1080 IDH1KD tx)
Cc1ccc(C(C[N+](=O)[O-])c2c(N)n(C)c(=O)n(C)c2=O)cc1 (configuration not stated)	KB-V1 cytotox inconclusive, TDP1 cell CPT 3.7µM, DT40 TDP1 no CPT 5.2µM, HT1080-NT tox inconclusive, KB-3-1 tox 16µM, HT1080 IDH1KD tx inconclusive
O=C(O)C1CCN(C(=O)COc2ccc3c(c2)oc(=O)c2ccccc23)CC1	none
COc1ccccc1NC(=O)Cn1cnc2c(nc3n2CCCCC3)c1=O	none
Cc1ccc(NC(=O)/C=C\C(=O)NCC(=O)O)cc1C	none
CC(Nc1ncnc2sccc12)c1ccccc1 (configuration not stated)	TDP1 cell CPT 2.6µM, DT40 TDP1 no CPT 0.92µM, HT1080-NT tox 10µM, KB-3-1 tox inconclusive
O=C(CSc1nc2ccccc2c(=O)[nH]1)c1ccccc1	TDP1 cell CPT 21µM, DT40 TDP1 no CPT 29µM
CC(C)NC(=O)Nc1ccc2c(c1)C(=O)N([C@H](C)CO)C[C@@H](C)[C@@H](CN(C)C(=O)NC1CCCCC1)O2	none
COc1cccc(C(=O)NCC(c2ccc3c(c2)OCO3)N2CCN(c3ccc(F)cc3)CC2)c1 (configuration not stated)	TDP1 cell CPT 15µM, DT40 TDP1 no CPT 10µM
CCOc1ccc(CCNC(=O)CSc2nn(-c3ccc(C)c(Cl)c3)c(=S)s2)cc1OCC	KB-V1 cytotox 6.5µM, TDP1 cell CPT inconclusive, DT40 TDP1 no CPT inconclusive
CNc1nc(-c2cccc(C(=O)N(C)C)c2)cn2ccnc12	HT1080-NT tox inconclusive
Cc1nc(Cc2nnc(SC(C)C(=O)N3c4ccccc4NC(=O)C3(C)C)o2)cs1 (configuration not stated)	DT40 TDP1 no CPT inconclusive
